Source: PubChem BioAssay (National Center for Advancing Translational Sciences (NCATS))
Hits are enriched below; roughly 2.8% of the tested compounds scored in any of these assays.
FEN1 inh: qHTS Assay for the Inhibitors of Human Flap endonuclease 1 (FEN1) | hit rate 0.35% among 390,000 | P39748 | AID 588795, 2011 | Potency, µM (series often up to 114 µM), for inactives: at the highest dose activity change, negative = inhibition, most hits filed as inhibitors | Recombinant FEN1 flap cleavage, fluorescence, 15 min; further: potency means the concentration at half of the fitted maximal effect; on the % scale 0 is the no-effect control and ±100 the full control effect; nearly all actives have a fitted effect of over 65% in size
Target sequence (P39748 whole entry, looked up): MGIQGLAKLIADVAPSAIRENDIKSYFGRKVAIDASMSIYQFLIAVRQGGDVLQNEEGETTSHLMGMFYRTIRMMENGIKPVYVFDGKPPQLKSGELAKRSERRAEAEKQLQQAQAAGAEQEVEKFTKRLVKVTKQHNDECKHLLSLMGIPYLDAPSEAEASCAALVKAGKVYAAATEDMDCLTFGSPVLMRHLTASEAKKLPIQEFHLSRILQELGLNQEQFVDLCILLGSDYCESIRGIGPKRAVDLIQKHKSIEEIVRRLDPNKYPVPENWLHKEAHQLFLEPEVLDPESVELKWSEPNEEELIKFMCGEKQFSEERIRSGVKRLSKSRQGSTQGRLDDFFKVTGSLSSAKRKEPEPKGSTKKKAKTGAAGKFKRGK
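Recombinant FEN1 (10 nM) was preincubated with pin-transferred compounds for 15 min at room temperature, then flap DNA substrate (50 nM final) was added. Plates were read at 0 and 15 min, and normalized concentration–response data were fitted to a four-parameter Hill equation.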
Pol kappa inh-1: qHTS for Inhibitors of Polymerase Kappa | DNA polymerase kappa (Homo sapiens), Q9UBT6 | purified Pol kappa, fluorescent DNA synthesis assay, 10 min | Potency, µM (titrated, usually from 107 µM), inactives show at the top dose activity, negative = inhibition, usual class: inhibitors | hit rate 0.53% among 400,000; further: potency means the concentration at half of the fitted maximal effect; on the % scale 0 is the no-effect control and ±100 the full control effect
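First, compounds were pin-transferred onto 10 nM Pol kappa. After 15 min at room temperature, substrate was added to 50 nM final. Fluorescence was then measured kinetically at 0 and 10 min.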
PI5P4Ka inh: qHTS for Inhibitors of phosphatidylinositol 5-phosphate 4-kinase (PI5P4K) | PI5P4Kalpha enzyme, ADP-Glo luminescence, 60 min; hits give low values | max response, % | hit rate 1.2% among 330,000 | AID 652105, 2013; active means max response of -50% or lower; inconclusive means between -30% and -50%; inactive means -30% or higher; further: value at the top dose of about 77 µM; on the % scale 0 is the no-effect control and ±100 the full control effect
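Reactions run in 0.038 M HEPES pH 7.4, 0.28 mM EGTA, 0.1% CHAPS and 5% DMSO, with PI5P4Kalpha, substrate, compound and 5 microM ATP final, one hour at room temperature. Readout is ADP-Glo luminescence.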
Pol beta inh: qHTS Assay for Inhibitors of DNA Polymerase Beta | P06746 | Pol beta primer extension/strand displacement, fluorescence kinetic | Potency, µM (series often up to 114 µM), without a hit: at the highest dose activity change, negative = inhibition, usual class: inhibitors | hit rate 1.3% among 340,000; further: potency means the concentration at half of the fitted maximal effect; on the % scale 0 is the no-effect control and ±100 the full control effect
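10 nM enzyme + cpd, 15 min RT; start with substrate 50 nM final; read 0 min and after 10 min RT. Corrected, normalized data; 4-parameter Hill curve fit.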
Pol eta inh-1: qHTS for Inhibitors of Polymerase Eta; DNA polymerase eta (Homo sapiens), Q9Y253; hit rate 1.2% among 390,000; Potency, µM (titrated, usually from 114 µM), for the others: at the top dose activity change, negative = inhibition, actives largely listed as inhibitors; recombinant Pol eta, fluorescent DNA replication assay; further: potency means the concentration at half of the fitted maximal effect; on the % scale 0 is the no-effect control and ±100 the full control effect
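Fluorescent replication assay: 50 nM final substrate added after a 15 min room-temperature compound preincubation with 10 nM enzyme. Signal taken at 0 min and again at 10 min.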
POLI inh: qHTS for Inhibitors of Polymerase Iota; DNA polymerase iota (Homo sapiens), Q9UNA4; Pol iota fluorescent replication assay, 10 min; Potency, µM (titrated, usually from 115 µM), inactives show at the top dose activity, negative = inhibition, actives largely listed as inhibitors; hit rate 1% among 390,000; AID 588590, 2011; further: potency means the concentration at half of the fitted maximal effect
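Pol iota at 10 nM preincubated 15 min with compounds at room temperature; reaction started with fluorescent substrate, 50 nM final. Fluorescence read kinetically at 0 and 10 min; buffer-only wells as negative control.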
GALK confirm: Confirmation Assay for Inhibitors of Human Galactokinase (GALK). hit rate 70% among 150. Potency, µM (doses to about 115 µM), inactives show at the highest dose activity, negative = inhibition, usual class: inhibitors. purified GALK, Kinase-Glo ATP depletion luminescence. shares compounds with Pol eta inh-1
Redox cycling: Confirmatory Assay for Inhibitors of Human Galactokinase (GALK): Phenol-HRP redox assay counterscreen; Potency, µM (series often up to 115 µM), without a hit: top-dose activity change, negative = H2O2 signal, hits mostly inhibitors; hit rate 40% among 150; shares compounds with Pol eta inh-1; AID 2035, 2009; Phenol red-HRP H2O2 redox cycling, absorbance 600 nm
HEK293 viability: Secondary Assay for Inhibitors of Human Galactokinase (GALK): HEK-293 Cell Viability Assay. Potency, µM (highest dose often 46.1 µM), for the others: top-dose activity change, negative = cytotoxicity, most hits filed as inhibitors. hit rate 10% among 170. shares compounds with Pol eta inh-1. HEK-293 viability, ATP luminescence (CellTiter-Glo), 24/48 h; further: potency means the concentration at half of the fitted maximal effect; on the % scale 0 is the no-effect control and ±100 the full control effect
Pol kappa inh-2: qHTS for Inhibitors of Polymerase Kappa: Confirmatory Assay for Cherry-picked Compounds. shares compounds with Pol eta inh-1. purified Pol-kappa, fluorescent strand-displacement substrate. Potency, µM, actives largely listed as inhibitors. hit rate 76% among 920; further: potency means the concentration at half of the fitted maximal effect
Pol eta inh-2: qHTS for Inhibitors of Polymerase Eta: Confirmatory Assay for Cherry-picked Compounds; AID 720502, 2013; Potency, µM, most hits filed as inhibitors; shares compounds with Pol eta inh-1; hit rate 64% among 2,600; Pol eta primer extension, TAMRA/BHQ fluorescence, 10 min; further: potency means the concentration at half of the fitted maximal effect
* = called active by the depositor; ? = inconclusive; . = not tested or not shown; [ ] = dose if it differs, or a comment. Unless noted, the call rests on the fitted dose curve; in most records, active means well fitted curve in the direction sought with a large enough effect; inconclusive means small, poorly fitted or top-dose-only effect, or another doubt; inactive means no such curve, though single readings can be large; an effect the other way counts as inactive or inconclusive.

SMILES | FEN1 inh | Pol kappa inh-1 | PI5P4Ka inh | Pol beta inh | Pol eta inh-1 | POLI inh | Pol eta inh-2 | others
O=C1C(=Cc2cccn2-c2ccccc2)C(=O)c2ccccc21 | -1% | -15% | 2 | 7% | ? | 37% | .
CC(=O)Nc1nc(-c2ccc([N+](=O)[O-])cc2)cs1 | -2% | 0% | 1 | 8% | -19% | 20% | .
CCC1(c2ccc(F)cc2)NC(=O)N(CC(=O)N(C)C2CCS(=O)(=O)C2)C1=O (stereo unspecified) | 8% | -1% | -6 | . | -13% | 31% | .
CC(=O)Nc1ccc(OCc2cccc(-c3nc4ccccc4c(=O)n3Cc3ccco3)c2)cc1 | . | . | . | . | . | . | ?
CC(C)c1nc(Nc2nc3ccccc3o2)nc2c1CCCC2 | . | . | . | . | . | . | . | HEK293 viability=-29%
O=C(O)c1ccc(N/N=C/C2=C(N3CCOCC3)C(=C\c3ccccc3)/CC2)cc1 | -20% | 32µM* | -3 | ? | 50µM* | ? | ?
Cc1ccsc1/C=N/NC(=O)c1cccs1 | -3% | -4% | -8 | 9%[57.1 µM] | -11% | 103% | .
O=C(Cn1c(-c2cccs2)cc2ccccc21)NCCCN1CCN(c2ccc(F)cc2)CC1 | -5% | -10% | . | 1% | ? | 1% | .
COc1cc(C(CC(=O)N2CCCC2)c2c(OC)cc(OC)c3ccc(=O)oc23)cc(OC)c1OC (stereo unspecified) | 1% | ? | 1 | ? | 32µM* | ? | 85*
N#CCc1nn(Cc2ccc(F)cc2)c(=O)c2ccccc12 | 1% | 8% | 9 | 9% | -10% | -13% | .
COc1cc(/C=C/C(=O)c2ccc(NS(=O)(=O)c3ccc(C)cc3)cc2)cc(OC)c1O | ? | -13% | ? | -14% | 10µM* | ? | ?
O=C(CSc1nc2ccccc2[nH]1)NCc1ccco1 | 0% | -7% | . | 5% | -2% | -10% | .
CCOc1cc(/C=C2/C(=N)N3C(=NC2=O)SN=C3S(C)(=O)=O)ccc1OS(=O)(=O)c1ccccc1 | -30% | -9% | -63* | ? | 79µM* | ? | . | GALK confirm=33µM*;Redox cycling=-5%;HEK293 viability=9%
COc1ccc(-c2nn(CCC(=O)O)cc2/C=C2\SC(N)=NC2=O)cc1OC | 0% | ? | -10 | -1% | 10µM* | -21% | 43*
CCN(CC)S(=O)(=O)c1ccc(/C=C/C(=O)OCC(=O)NCc2ccco2)cc1 | -5% | ? | -57* | . | 16µM* | 35µM* | ? | Pol kappa inh-2=42*
C=C1CC[C@@H]2[C@](C)(CCC[C@@]2(C)/C=C/[C@@H](O)C(C)(C)O)[C@H]1CC(=O)NCCS(=O)(=O)O | 13% | ? | 6 | . | 18µM* | -10% | ?
CCOC(=O)[C@]12CCC=C1N(Cc1ccc(Cl)cc1Cl)C(=O)[C@H](CC(=O)N1CCOCC1)C2 | . | . | -7 | . | . | . | .
CC(Sc1ccsc1[N+](=O)[O-])C(=O)N1CCN(c2ccccn2)CC1 (stereo unspecified) | 10% | ? | ? | -1% | 35µM* | ? | 76*
CC(C)(C)c1onc(OCP(=O)(O)O)c1CC(N)C(=O)O (stereo unspecified) | ? | -11%[60.1 µM] | . | 6%[57.1 µM] | -4%[57.1 µM] | -8%[58.9 µM] | .
O=C(O)c1ccc2nc(C(F)(F)F)[nH]c2c1 | 0% | -22% | 0 | -22% | ? | 30% | .
O=C(/C=C/c1ccco1)NC(=S)Nc1ccccc1 | -26% | ? | -27 | ? | ? | ? | .
CCOC(=O)c1noc2nc(C)n(CC(=O)NC(C)CC)c(=O)c12 (stereo unspecified) | 15% | -7%[60.1 µM] | . | 0% | -12% | 13% | .
COC(=O)c1n[nH]n(-c2ccccc2)c1=O | 4% | 10% | . | 31% | -7% | 1% | .
O=C(Nc1cccc(C(=O)O)c1)/C(=C\c1ccco1)NC(=O)c1ccc(Br)o1 | -25% | 79µM* | ? | ? | 18µM* | ? | 38* | Pol kappa inh-2=24*
Cc1oc(-c2ccccc2F)nc1CS(=O)CC(=O)NCc1ccc(Cl)cc1 (stereo unspecified) | -13% | 0% | -2 | -3% | -18% | 32% | .
CC(/C=C/c1ccco1)=N\NC(=O)c1cc(Cl)ccc1O | -6% | 79µM* | -80* | ? | 22µM* | 40µM* | ?
N#CCCN1CCN(C(=O)c2c(N)no[n+]2[O-])CC1 | 0% | -12% | -4 | 46% | -24% | 101% | .
COc1ccc2[nH]c(O)c(N=NC(=O)c3ccc(NS(=O)(=O)c4cccs4)cc3)c2c1 | ? | 79µM* | -88* | . | 3.5µM* | 40µM* | 38* | Pol kappa inh-2=17*
CC(=O)Oc1ccc2c(=O)c(Oc3ccccc3)coc2c1OC(C)=O | ? | 14µM* | -27 | 10µM* | 6.3µM* | 13µM* | ?
